Laboratory results reported in PubChem BioAssay (NCI).
About 83,000 compounds went through this panel and 20% of them were active in at least one assay; those are over-represented in the sample as a whole.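 For each line, cells grew in 96-well plates with the test compound present at a single concentration for 48 hours.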 Values without a mark were called inactive. Activity calls are given as the source filed them. Rule for the calls: active = growth percent below 10; inactive = the rest.

The compounds below were run on ACHN renal (assay: NCI-60 one-dose screen, 48 h (100 = growth as untreated, 0 = no growth, -100 = all killed)). Conditions: 10 µM.

Row | SMILES | growth
1 | CC1=C(COCCOC(=O)c2ccc(S(=O)(=O)F)cc2)C2=C(C)C3(CC3)[C@@](C)(O)C(=O)C2=C1 | -19.3% (active)
2 | CC[C@]12C=CCN3CC[C@@]4(c5ccc(OC)cc5N(C)[C@H]4[C@@](O)(C(=O)OC)[C@@H]1OC(=O)CCCC[P+](c1ccc(OC)cc1)(c1ccc(OC)cc1)c1ccc(OC)cc1)[C@@H]32 | -49.2% (active)
3 | CC1=C(CCC=NNC(N)=O)C2=C(C)C3(CC3)[C@@](C)(O)C(=O)C2=C1 | -37.7% (active)
4 | CC[C@@]12CC(C(=O)OC)=C3Nc4cc5c(cc4[C@@]34CCN(C[C@H]3O[C@H]31)[C@@H]24)[C@@H]1[C@H](O5)[C@@H](O)[C@@]2(CC)CC(C(=O)OC)=C3Nc4cc(OC)ccc4[C@@]34CCN1[C@@H]24 | 17.8%
5 | CCOP(=O)(CC(F)(F)C(F)(F)F)OCC | -23.1% (active)
6 | CC1=C2C(=C[C@@](C)(COP(=O)(Oc3ccccc3)Oc3ccccc3)[C@@H]2O)C(=O)[C@@](C)(O)C12CC2 | -56.8% (active)
7 | CC(=O)Oc1ccccc1C(=O)NC([Se])=NC1CCCCC1 | 20.2%
8 | C[C@H]1[C@H](OC(=O)CCC(=O)N(CCCc2cn(-c3ccc(CN4CCOCC4)cc3)nn2)CCNc2ccnc3cc(Cl)ccc23)O[C@@H]2OC3(C)CC[C@H]4[C@H](C)CC[C@@H]1[C@@]24OO3 | 23.1%
9 | O=C(/C=C/c1ccc(Cl)cc1)c1nc2ccccc2n1Cc1ccc(F)cc1 | 23.5%
10 | CC1=C(CCC=O)C2=C(C)C3(CC3)[C@@](C)(O)C(=O)C2=C1 | -100% (active)
11 | O=C(NC([Se])=NC1CCCCC1)c1ccc2c(c1)OCO2 | 17%
12 | C[C@H]1[C@H](OC(=O)CCC(=O)N(CCCc2cn(-c3ccc(C#N)cc3)nn2)CCNc2ccnc3cc(Cl)ccc23)O[C@@H]2OC3(C)CC[C@H]4[C@H](C)CC[C@@H]1[C@@]24OO3 | 44.5%
13 | C[C@H]1[C@@H](Oc2ccc(-c3cn(-c4ccnc5cc(Cl)ccc45)nn3)cc2)O[C@@H]2OC3(C)CC[C@H]4[C@H](C)CC[C@@H]1[C@@]24OO3 | 14.3%
14 | COc1ccc(/C=C/C(=O)c2nc3ccccc3n2Cc2ccc(Br)cc2)cc1 | 77.5%
15 | COC(=O)CCn1c(-c2ccc(-n3cc(-c4ccc(O[C@H]5O[C@@H]6OC7(C)CC[C@H]8[C@H](C)CC[C@@H]([C@H]5C)[C@@]68OO7)cc4)nn3)cc2)nc2ccccc21 | 8.18% (active)
16 | C[C@H]1[C@H](OC(=O)CCC(=O)N(CCCc2cn(-c3ccc([N+](=O)[O-])cc3)nn2)CCNc2ccnc3cc(Cl)ccc23)O[C@@H]2OC3(C)CC[C@H]4[C@H](C)CC[C@@H]1[C@@]24OO3 | 37.5%
